Assay results taken from PubChem BioAssay.
Calls of active or inactive are those of the source.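 How the source made its calls, unless noted: active means fluorescence slope higher than the sample average by over 3 SD (cut at about -0.22 in these data, passing the limit was not always enough); inactive means the rest.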

tested on: not listed separately; assay: endothelial E-selectin expression blockers – imaging, HUVEC, immunofluorescence, MLSMR starter and 10KST1 sets, primary screen (AID 487;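 active means visually confirmed hit in the image check and inhibition above 20%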;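 on inhibition: signal is fraction of cell area covered by stained E-selectin grains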;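 on nuclei count: 100% = median nuclei count of all wells on the same plate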); conditions: HUVEC TNFalpha-induced E-selectin immunofluorescence imaging, at 2 µM; inhibition: stronger effect = higher value; nuclei count: measured here: cell number, toxicity

| Compound | nuclei count [%] | inhibition |
| --- | --- | --- |
| CCCc1cc(C(=O)Nc2ccc(C(C)=O)cc2)no1 | 110 | -58.4% (inactive) |
| Cc1cc(C(=O)NCc2cccnc2)n(-c2ccccc2)n1 | 127 | -82.8% (inactive) |
| Cc1ccc(C)c(NC(=O)CC(NCCCN2CCOCC2)C(=O)O)c1 (stereo not given) | 81.2 | -34.4% (inactive) |
| COc1c(Br)cc2c(C)c(C(=O)O)oc2c1Br | 112 | -26.9% (inactive) |
| CCOCCCNC(=O)C(c1ccc(C)cc1)N(Cc1ccc2c(c1)OCO2)C(=O)c1cnccn1 (stereo not given) | 107 | -40.9% (inactive) |
| CC1CCCN(S(=O)(=O)c2coc(C(N)=O)c2)C1 (stereo not given) | 95.6 | 1.5% (inactive) |
| Clc1ccc(C2=Nn3c(nnc3-c3n[nH]c4c3CCC4)SC2)cc1Cl | 95.9 | 19.9% (inactive) |
| Clc1cccc(-c2nnc(-c3ccccc3)o2)c1 | 124 | 4.7% (inactive) |
| CCOc1ccc(NC(=O)CN(C)CC(=O)NC2CCCc3ccccc32)cc1OCC (stereo not given) | 100 | 10.8% (inactive) |
| Cc1nnc(SCC(=O)NCc2ccccc2)s1 | 120 | 10.5% (inactive) |
| CCOC(=O)CSc1nc2sc(C)c(C)c2c(=O)n1C | 113 | 8.8% (inactive) |
| COc1ccc(N2C(N)=C(C#N)C(c3cccnc3)C3=C2CC(C)(C)CC3=O)cc1 (stereo not given) | 104 | -1.3% (inactive) |
| Cc1ccc(OCC(O)CN2C(=O)NC(C)(C)C2=O)cc1C (stereo not given) | 112 | -19.6% (inactive) |
| Cc1ccccc1-n1c(Cn2c(=O)sc3ccccc32)nnc1SCC(=O)N1CCCC1 | 120 | -36.1% (inactive) |
| COc1ccc(-c2noc(-c3ccccc3C(=O)NCc3ccco3)n2)cc1 | 99.2 | -64.4% (inactive) |
| O=C(NCCCn1ccnc1)c1cnn2c1NC(c1ccccc1)CC2C(F)(F)F (stereo not given) | 93 | 6.6% (inactive) |
| CC1(C)Oc2ccc3ccc(=O)oc3c2C(N2CCCCC2)C1O (stereo not given) | 104 | -30.2% (inactive) |
| O=C(c1cnn2c1NC(c1ccco1)CC2C(F)(F)F)N1CCN(c2cccc(Cl)c2)CC1 (stereo not given) | 126 | -38.6% (inactive) |
| Cc1ccc(-c2nn(-c3ccccc3)cc2CN(Cc2ccccc2)C(=O)CCC(=O)O)o1 | 120 | -66.8% (inactive) |
| COC(=O)C1(C)NC(c2cccs2)C2C(=O)N(c3ccccc3F)C(=O)C21 (stereo not given) | 119 | -24.7% (inactive) |

| Compound | nuclei count [%] | inhibition |
| --- | --- | --- |
| O=c1ccc(S(=O)(=O)N2CCC(Cc3ccccc3)CC2)c[nH]1 | 111 | -15.8% (inactive) |
| O=C(CN(CCc1ccccc1)C(=O)CNS(=O)(=O)c1ccccc1)NCC1CCCO1 (stereo not given) | 109 | -46.7% (inactive) |
| CCn1c(SCC(=O)NC)nnc1C(C)C | 104 | -17.9% (inactive) |
| O=C(Cn1ncc2c(=O)oc3ccccc3c21)NCC1CCCO1 (stereo not given) | 125 | -40.1% (inactive) |
| Cc1ccc(-c2csc3ncn(-n4c(C)ccc4C)c(=O)c23)o1 | 66.1 | 55.1% (active) |
| CCCOc1ccc(N2C(=O)CC(SCCN)C2=O)cc1 (stereo not given) | 116 | -48.7% (inactive) |
| N#CC1=C(N)C(C#N)(C#N)[C@H](c2ccsc2)[C@H]2COCC=C12 | 93.1 | 8.2% (inactive) |
| O=C(CCS(=O)(=O)c1cccc2nonc12)Nc1cccc2c1CCCC2 | 114 | -14% (inactive) |
| C=COCCNC(=O)Nc1ccc(Cl)c(Cl)c1 | 119 | -170% (inactive) |
| COc1ccc(CN2C(=O)[C@@H]3C(c4ccc(F)cc4)=NO[C@@H]3C2=O)cc1 | 113 | -34.5% (inactive) |
| Cc1nc(NC(=O)C23CCC(C)(C(=O)O2)C3(C)C)sc1C (stereo not given) | 106 | -22.1% (inactive) |
| COc1ccc(-c2cc3n(n2)CCc2nc4ccccc4n2-3)cc1 | 127 | 37% (inactive) |
| Clc1ccc(C2Nc3ccccc3-n3cccc32)cc1 (stereo not given) | 104 | -44.3% (inactive) |
| CCOC(=O)c1[nH]c(C)c(C(=O)N2CCN(C(=O)c3ccco3)CC2)c1C | 101 | -102% (inactive) |
| CCCCSCCCNC(=O)CS(=O)Cc1nc(-c2cccc(C)c2)oc1C (stereo not given) | 113 | -27.5% (inactive) |
| O=C(COC(=O)CSc1nnc(-c2ccc(Cl)cc2)o1)NCc1ccc2c(c1)OCO2 | 107 | 9.2% (inactive) |
| Cc1ccc(C)c(S(=O)(=O)C(C#N)c2nc3ccccc3nc2N2CC(C)OC(C)C2)c1 (stereo not given) | 125 | -84.3% (inactive) |
| COC(=O)c1sc2ccccc2c1NC(=O)c1cccs1 | 99.1 | 1.4% (inactive) |
| CS(=O)(=O)N1CCN(c2ccccc2NC(=O)c2cccs2)CC1 | 89.5 | -0.6% (inactive) |
| CNC(=O)c1ccc(N(Cc2ccccc2C)S(C)(=O)=O)cc1 | 116 | -40.6% (inactive) |

target: Voltage-gated potassium channel subunit beta-2 (Rattus norvegicus) (UniProt P62483); assay: inhibitors of rat Kvbeta2 reductase activity – biochemical, NADPH fluorescence, primary screen (AID 622); conditions: recombinant KvBeta, 4-cyanobenzaldehyde reduction, at 10 µM, stronger effect = higher value;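 further: slope of raw intensity against log time taken from 70 to 1610 s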
Sequence (P62483 whole entry, looked up): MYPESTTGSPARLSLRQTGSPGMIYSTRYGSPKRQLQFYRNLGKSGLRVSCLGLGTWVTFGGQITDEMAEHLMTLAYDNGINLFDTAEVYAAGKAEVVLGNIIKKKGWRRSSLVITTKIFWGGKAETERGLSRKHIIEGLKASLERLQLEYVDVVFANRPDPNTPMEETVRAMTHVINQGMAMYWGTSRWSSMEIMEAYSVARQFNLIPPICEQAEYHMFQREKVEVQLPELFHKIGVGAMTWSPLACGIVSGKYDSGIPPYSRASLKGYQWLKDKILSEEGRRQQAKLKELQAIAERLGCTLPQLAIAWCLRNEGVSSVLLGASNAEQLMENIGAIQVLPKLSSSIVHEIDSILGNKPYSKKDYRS

| Compound | fluorescence slope |
| --- | --- |
| CCCc1cc(C(=O)Nc2ccc(C(C)=O)cc2)no1 | -0.559 (inactive) |
| Cc1cc(C(=O)NCc2cccnc2)n(-c2ccccc2)n1 | -0.546 (inactive) |
| Cc1ccc(C)c(NC(=O)CC(NCCCN2CCOCC2)C(=O)O)c1 (stereo not given) | -0.512 (inactive) |
| COc1c(Br)cc2c(C)c(C(=O)O)oc2c1Br | -0.443 (inactive) |
| CCOCCCNC(=O)C(c1ccc(C)cc1)N(Cc1ccc2c(c1)OCO2)C(=O)c1cnccn1 (stereo not given) | -0.471 (inactive) |
| CC1CCCN(S(=O)(=O)c2coc(C(N)=O)c2)C1 (stereo not given) | -0.6 (inactive) |
| Clc1ccc(C2=Nn3c(nnc3-c3n[nH]c4c3CCC4)SC2)cc1Cl | -0.498 (inactive) |
| Clc1cccc(-c2nnc(-c3ccccc3)o2)c1 | -0.391 (inactive) |
| CCOc1ccc(NC(=O)CN(C)CC(=O)NC2CCCc3ccccc32)cc1OCC (stereo not given) | -0.288 (inactive) |
| Cc1nnc(SCC(=O)NCc2ccccc2)s1 | -0.447 (inactive) |
| CCOC(=O)CSc1nc2sc(C)c(C)c2c(=O)n1C | -0.36 (inactive) |
| COc1ccc(N2C(N)=C(C#N)C(c3cccnc3)C3=C2CC(C)(C)CC3=O)cc1 (stereo not given) | -0.461 (inactive) |
| Cc1ccc(OCC(O)CN2C(=O)NC(C)(C)C2=O)cc1C (stereo not given) | -0.537 (inactive) |
| Cc1ccccc1-n1c(Cn2c(=O)sc3ccccc32)nnc1SCC(=O)N1CCCC1 | -0.547 (inactive) |
| COc1ccc(-c2noc(-c3ccccc3C(=O)NCc3ccco3)n2)cc1 | -0.592 (inactive) |
| O=C(NCCCn1ccnc1)c1cnn2c1NC(c1ccccc1)CC2C(F)(F)F (stereo not given) | -0.389 (inactive) |
| CC1(C)Oc2ccc3ccc(=O)oc3c2C(N2CCCCC2)C1O (stereo not given) | -0.34 (inactive) |
| O=C(c1cnn2c1NC(c1ccco1)CC2C(F)(F)F)N1CCN(c2cccc(Cl)c2)CC1 (stereo not given) | -0.382 (inactive) |
| Cc1ccc(-c2nn(-c3ccccc3)cc2CN(Cc2ccccc2)C(=O)CCC(=O)O)o1 | -0.429 (inactive) |
| COC(=O)C1(C)NC(c2cccs2)C2C(=O)N(c3ccccc3F)C(=O)C21 (stereo not given) | -0.52 (inactive) |

| Compound | fluorescence slope |
| --- | --- |
| O=c1ccc(S(=O)(=O)N2CCC(Cc3ccccc3)CC2)c[nH]1 | -0.369 (inactive) |
| O=C(CN(CCc1ccccc1)C(=O)CNS(=O)(=O)c1ccccc1)NCC1CCCO1 (stereo not given) | -0.481 (inactive) |
| CCn1c(SCC(=O)NC)nnc1C(C)C | -0.307 (inactive) |
| O=C(Cn1ncc2c(=O)oc3ccccc3c21)NCC1CCCO1 (stereo not given) | -0.61 (inactive) |
| Cc1ccc(-c2csc3ncn(-n4c(C)ccc4C)c(=O)c23)o1 | -0.468 (inactive) |
| CCCOc1ccc(N2C(=O)CC(SCCN)C2=O)cc1 (stereo not given) | -0.4 (inactive) |
| N#CC1=C(N)C(C#N)(C#N)[C@H](c2ccsc2)[C@H]2COCC=C12 | -0.538 (inactive) |
| O=C(CCS(=O)(=O)c1cccc2nonc12)Nc1cccc2c1CCCC2 | -0.547 (inactive) |
| C=COCCNC(=O)Nc1ccc(Cl)c(Cl)c1 | -0.348 (inactive) |
| COc1ccc(CN2C(=O)[C@@H]3C(c4ccc(F)cc4)=NO[C@@H]3C2=O)cc1 | -0.302 (inactive) |
| Cc1nc(NC(=O)C23CCC(C)(C(=O)O2)C3(C)C)sc1C (stereo not given) | -0.462 (inactive) |
| COc1ccc(-c2cc3n(n2)CCc2nc4ccccc4n2-3)cc1 | -0.433 (inactive) |
| Clc1ccc(C2Nc3ccccc3-n3cccc32)cc1 (stereo not given) | -0.301 (inactive) |
| CCOC(=O)c1[nH]c(C)c(C(=O)N2CCN(C(=O)c3ccco3)CC2)c1C | -0.5 (inactive) |
| CCCCSCCCNC(=O)CS(=O)Cc1nc(-c2cccc(C)c2)oc1C (stereo not given) | -0.308 (inactive) |
| O=C(COC(=O)CSc1nnc(-c2ccc(Cl)cc2)o1)NCc1ccc2c(c1)OCO2 | -0.587 (inactive) |
| Cc1ccc(C)c(S(=O)(=O)C(C#N)c2nc3ccccc3nc2N2CC(C)OC(C)C2)c1 (stereo not given) | -0.494 (inactive) |
| COC(=O)c1sc2ccccc2c1NC(=O)c1cccs1 | -0.551 (inactive) |
| CS(=O)(=O)N1CCN(c2ccccc2NC(=O)c2cccs2)CC1 | -0.501 (inactive) |
| CNC(=O)c1ccc(N(Cc2ccccc2C)S(C)(=O)=O)cc1 | -0.636 (inactive) |
